# Measured values published in PubChem BioAssay AID2023 (NMMLSC, 2009).
# In all, about 320,000 compounds went through this assay and about 1,100 (0.34%) were called active. The sample as a whole holds a higher share of actives than the screen did. A number with no mark means an inactive call.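 How the source made its calls: active means GFP response vs DMSO above a set limit, about the screen mean plus 3 SD (cut at about 150% in these data); inconclusive means under 70 cell events counted for the yeast strain; inactive means the rest.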
# Test: modulators of LAP4-GFP expression in yeast, primary screen, S. cerevisiae, multiplex flow cytometry, MLPCN library (AID 2023)
# Conditions: 3 h, at 10 µM, hits give high values, median GFP as percent of DMSO wells
row,Structure (SMILES),GFP response vs DMSO
1,CC(=O)c1c(C)n([O-])c2ccccc2[n+]1=O,99.9%
2,Cc1cc(=O)n2nc(N3CCCC(C(=O)NCCC4=CCCCC4)C3)sc2n1 (configuration not stated),196% (active)
3,CC(C)c1ccc(NC2CCCN(C(=O)c3ccncc3)C2)cc1 (configuration not stated),93.3%
4,CC(C)[C@@H]1COC(c2cccc(C3=N[C@H](C(C)C)CO3)c2)=N1,163% (active)
5,CCCc1ccc(OCC(=O)NNC(=S)NC(=O)c2ccco2)cc1,182% (active)
6,COc1ccc(S(=O)(=O)N2CCN(CC(=O)N3CCOCC3)CC2)cc1OC,95%
7,Cc1ccc2nc(C)cc(N/N=C/c3ccc(F)cc3)c2c1,103%
8,Cc1cc2ccccc2n1CCC(=O)O,154% (active)
9,O=C(/C=C/c1ccc(Cl)c([N+](=O)[O-])c1)c1cccnc1,236% (active)
10,CN(c1cccc(NC(=O)Nc2ccc(Cl)cc2)c1)S(C)(=O)=O,107%
11,CCC(=O)N1CCC(C(N)=O)(N2CCCCC2)CC1,95.6%
12,Cc1ccccc1OCCC(=O)OCC(=O)NCCc1ccc(S(N)(=O)=O)cc1,91.6%
13,O=C1CCC/C=C\C[C@@H](CC(=O)N(CCO)Cc2ccccc2)C(=O)NCCO1,85.9%
14,Cc1cccc[n+]1CC(=O)c1ccccc1,91.6%
15,CCn1c(SCCC(C)C)nnc1-c1c[nH]c2ccccc12,169% (active)
16,O=C1Oc2ccccc2C(=O)/C1=C/c1ccccc1O,208% (active)
17,CC(Oc1ccc2ccccc2c1)C(=O)NNC(=S)NC(=O)c1ccco1 (configuration not stated),237% (active)
18,COc1ccc(-n2c(C)cc(C(=O)CN3C(=O)NC4(CCc5ccccc54)C3=O)c2C)cc1 (configuration not stated),96.4%
19,CCCc1ccc(OCCNC(=O)c2ccco2)cc1,83.5%
20,Cc1ccc(SC(CC(=O)c2ccc(C(C)(C)C)cc2)C(=O)O)cc1 (configuration not stated),170% (active)
21,Cc1cccc(NS(=O)(=O)c2ccc(C(=O)NCC(C)(C)N3CCOCC3)cc2)c1C,103%
22,Cc1cc(C)c(OCC(=O)N(Cc2cccs2)C2CCS(=O)(=O)C2)c(C)c1 (configuration not stated),98.7%
23,COc1ccc(CN2CN(C3CCCC3)CSC2=S)cc1,98.2%
24,O=c1[nH]c(CSc2ccccc2)nc2c1oc1ccccc12,107%
25,O=C(CSc1ncn[nH]1)N/N=C/c1ccc(F)cc1,117%
26,C#CCOCCOCCOCCNc1nc(N2CCN(C(=O)CCCCCCCCCCNC(=O)[C@H](CCCCN)n3cc(C)nn3)CC2)nc(N2CCN(C(=O)CCCCCCCCCCNC(=O)[C@H](CO)n3cc(CCCSC)nn3)CC2)n1,155% (active)

row,Structure (SMILES),GFP response vs DMSO
1,NC(=O)Cc1nc2scc(-c3ccc(Cl)cc3)c2c(=O)[nH]1,95.5%
2,CCN1/C(=C/c2ccc3ccc(C)cc3[n+]2CC)Sc2ccccc21,319% [may fluoresce green] (active)
3,CCCCCCSc1ccc(-c2nc3ccc(Cl)cn3c2NCc2ccccc2)cc1,99.4%
4,CCc1nnc(SCc2cccc(F)c2)nc1CC,152% (active)
5,COc1ccc(Cl)cc1NC(=O)CN(C)C(=O)CCCc1c[nH]c2ccccc12,99.5%
6,Cc1cc(C)nc(S/C=C/C(=O)c2ccccc2)n1,239% (active)
7,COc1cccc(/C=N/Nc2ncc(C(F)(F)F)cc2Cl)c1O,184% (active)
8,O=C(COC(=O)c1cccnc1Cl)NC12CC3CC(CC(C3)C1)C2,104%
9,CCc1ccc2c(c1)C1(NN=C(c3ccccc3)S1)C(=O)N2 (configuration not stated),169% (active)
10,Oc1ccc(Br)cc1/C=N/Nc1ccccn1,287% (active)
11,COc1ccccc1NC(=O)C[n+]1ccccc1,109%
12,Cc1ccc(OCC(=O)NCCCNC(=O)c2ccco2)cc1C,90%
13,CCS(=O)(=O)c1cc([N+](=O)[O-])c(Sc2ccccc2N)s1,100%
14,S=C1SCN(CCN2CCOCC2)CN1Cc1ccccc1,111%
15,CC(NC(=O)C1CCCN(S(=O)(=O)c2ccc(-n3cnnn3)cc2)C1)c1ccc(F)cc1 (configuration not stated),83.4%
16,COc1cc(F)c(C2=CC(=O)CC(C)(C)C2)cc1F,118%
17,CN(C)S(=O)(=O)c1cc(C(=O)Nc2ccn(C)n2)c(Cl)cc1Cl,6410% [may fluoresce green] (active)
18,CCC(C)Sc1nnc(-c2c[nH]c3ccccc23)n1CCOC (configuration not stated),90.4%
19,CCCn1nc(C(=O)NNC(=O)CCOc2ccccc2OCC)c2ccccc2c1=O,217% (active)
20,Oc1ccc(Br)cc1C=Nc1ccc2[nH]ncc2c1,93.5%
21,Cc1c(O)c(C)c2c(c1O)C(=O)C[C@@H](c1ccccc1)O2,99.7%
22,CC(C)=CCC/C(C)=C/C(=O)O,105%
23,Cc1cccc(NC(=O)c2ccc([N+](=O)[O-])o2)c1,151% (active)
24,NS(=O)(=O)c1ccc(CCNC(=O)CCCn2c(SCC(=O)N3CCCC3)nc3ccsc3c2=O)cc1,101%
25,O=C(CSc1ncnc2sccc12)N1CCN(C(=O)c2cccs2)CC1,107%
26,COc1ccc(C)cc1N(CC(=O)NC(C)c1ccccc1)S(C)(=O)=O (configuration not stated),80.6%

row,Structure (SMILES),GFP response vs DMSO
1,CCOC(=O)Cn1c(=O)oc2cc(S(=O)(=O)N(C)Cc3ccco3)ccc21,107%
2,Cc1ccc(S(=O)(=O)N(C)C)cc1NC(=O)c1ccc(-n2cncn2)c([N+](=O)[O-])c1,98%
3,NC(=O)c1ccccc1N=Cc1ccc2ccccc2c1,88.2%
4,Cc1onc(-c2c(F)cccc2Cl)c1C(=O)OCC(=O)N1C(C)CCCC1C (configuration not stated),107%
5,Cc1ccc(-c2nn(C(C)(C)C)c3ncnc(N)c23)cc1,190% (active)
6,O=C(Nc1cc(-c2ccccc2)nn1-c1ccccc1F)c1ccc([N+](=O)[O-])cc1,134%
7,CCCCC(=O)Nc1ccc2c(c1)C(=O)NC2=O,107%
8,O=C(COC(=O)c1ccccc1Br)Nc1nnc(-c2ccccc2)o1,115%
9,CC(=O)Nc1ccc(NC(=O)COC(=O)C2CCC(C(C)(C)C)CC2)cc1 (configuration not stated),107%
10,CCN(c1ccccc1)S(=O)(=O)c1cc2c(cc1C)n(C)c(=O)c(=O)n2C,99.4%
11,CCc1ccccc1NC(=O)c1cc(-c2ccc3c(c2)OCO3)on1,93.6%
12,CC1(C)CC(=O)C2=C(C1)N=C1SCCC(=O)N1C2c1ccc(C(F)(F)F)cc1 (configuration not stated),98.2%
13,O=C(c1ccccc1)c1ccc(C(=O)N2CCN(c3ccccc3)CC2)cc1,78.1%
14,CC(C)Oc1ccc(S(=O)(=O)N2CCOCC2)cc1NC(=O)C1CSC2(C)CCC(=O)N12 (configuration not stated),106%
15,CCOC(=O)CCC(=O)OCC(=O)NC(C)C1CC2CCC1C2 (configuration not stated),100%
16,CN(CCO)Cc1csc2ccc(Br)cc12,106%
17,Cn1ncc(N2CCN(S(=O)(=O)c3ccc(Br)cc3)CC2)c(Cl)c1=O,170% (active)
18,CCC1Sc2ccc(S(=O)(=O)CCC(=O)NCc3cccs3)cc2NC1=O (configuration not stated),106%
19,CCc1ccc(S(=O)(=O)N/N=C\c2ccc([N+](=O)[O-])o2)cc1,87.6%
20,N#C/C(=C\N1CCOCC1)S(=O)(=O)c1ccc(Cl)cc1,113%
21,C=CCOc1ccc(Cl)cc1CNCCCN1CCOCC1,91.3%
22,Nn1c(Cc2cccc3ccccc23)nnc1SCC(=O)N1CC(=O)Nc2ccccc21,99.1%
23,COc1ccc(N2CCN(S(=O)(=O)c3cc(Br)cnc3N)CC2)cc1,100%
24,Cc1cc(O)c(Sc2ccccc2)c(=O)o1,109%
25,Cc1ccc(C(C[N+](=O)[O-])c2c(C)cc3ccccn23)cc1 (configuration not stated),97.5%
26,CC(C)C(=O)N1CC(=O)Nc2ccc(F)cc2C1c1ccc(F)cc1 (configuration not stated),108%

row,Structure (SMILES),GFP response vs DMSO
1,Cc1ccc(C(=O)NCC(=O)NC2CC2)cc1,97.3%
2,Cc1ccc(Oc2nc(-c3ccccn3)nc3ccccc23)cc1,151% (active)
3,CCOCc1c(C(=O)N2CCN(Cc3ccc(Br)s3)CC2)oc2ccccc12,102%
4,N/C(=N\OC(=O)CCC1CCCCC1)c1ccccn1,92.5%
5,CCCCN1C(=O)c2ccc(C(=O)Nc3ccc(S(=O)(=O)N(C)C)cc3)cc2C1=O,93.7%
6,Cc1ccc(C(=O)NNC(=O)C(C)Oc2ccc3ccccc3c2)o1 (configuration not stated),104%
7,O=C(Nc1ccc(Cl)cc1)c1cccc(OC(=S)N2CCOCC2)c1,65.6%
8,CCN(CC)c1ccc2cc(C(=O)O)c(=O)oc2c1,157% (active)
9,Cc1nc([N+](=O)[O-])nn1C12CC3CC(CC(Br)(C3)C1)C2,109%
10,S=C(NCc1ccco1)NCc1ccccc1Cl,85.2%
11,CC(C)CC1(C)NC(=O)N(CC(=O)Nc2ccc3c(c2)OCCO3)C1=O (configuration not stated),95.9%
12,Cc1ccc(CS(=O)Cc2ccc(C(=O)N3CCOCC3)o2)cc1 (configuration not stated),103%
13,Cc1cc(NC(=O)CN2C(=O)NC(CCc3ccccc3)C2=O)no1 (configuration not stated),92.5%
14,O=C(CN1CCCSc2ccccc21)N1CCN(S(=O)(=O)c2cccc(F)c2)CC1,110%
15,C[C@@H](CN1CCC[C@H]1CN1C(N)=NC[C@@H]1Cc1ccccc1)N1C[C@@H](Cc2ccccc2)N(CCCC2CCCC2)C1=N,96.6%
16,COc1ccccc1CNC(=O)CNC(=O)c1cn(-c2ccccc2OC)c(=O)c2ccccc12,95.4%
17,C[C@H](NC(=O)C1CC(=O)N(c2ccc3c(c2)OCO3)C1)C(=O)NCc1ccco1 (some centres not stated),94%
18,Cc1ccc(CSCC(N)C(=O)O)cc1 (configuration not stated),97%
19,COc1ccc(NC(=O)C2C3C=CC(C3)C2C(=O)NCc2ccccn2)c(OC)c1 (configuration not stated),92.5%
20,Cc1ccnc(NC(=O)CCNS(=O)(=O)c2ccc(C)c(C)c2)c1,81.8%
21,O=C(Nc1cccc2ccccc12)c1onc2c1CCCC2,94%
22,CN(C)CCc1c[nH]c2ccc(Cn3cncn3)cc12,119%
23,COc1ccc(-c2nn(-c3ccccc3)cc2/C=N/Nc2ccccn2)cc1OC,96.4%
24,CC[C@@H](C)[C@@H]1CN([C@@H](C)CN2CCC[C@H]2CN2C(N)=NC[C@H]2C(C)C)C(=N)N1CCc1ccc(Cl)c(Cl)c1,102%
